Measured values as given in PubChem BioAssay AID624296 (National Center for Advancing Translational Sciences (NCATS), 2012).
Screen size: about 350,000 compounds; about 9,900 (2.8%) were called active. Where a call stands in place of a potency, no number is given. Roughly 15% stayed inconclusive and do not appear here. The call rests on the fitted dose curve; in most records, active means well fitted activation curve with a large enough effect; inconclusive means small, poorly fitted or top-dose-only effect; inactive means no such curve, though single readings can be large or run the other way. Only a selection was taken, and actives are over-represented in it overall.

Experiment: A quantitative high throughput screen for small molecules that induce DNA re-replication in MCF 10a normal breast cells. Further: nearly all actives have a fitted effect of over 50% in size.
Conditions: MCF 10A DNA re-replication, Hoechst nuclear intensity, 48 h; series mostly up to 46.1 µM
Potency means the concentration at half of the fitted maximal effect.

Row | Structure (SMILES) | Potency
1 | CN(CC(=O)O)C(=O)c1ccccc1 | inactive
2 | CCCCN(C(=O)c1cccc(N2C(=O)c3ccccc3C2=O)c1)c1c(N)n(CCCC)c(=O)[nH]c1=O | inactive
3 | COC(=O)C1=C(C)N(Cc2ccccc2)C(=NCCCOC(C)C)N[C@H]1c1ccccc1 | inactive
4 | O=C(NCc1ccc2c(c1)OCO2)c1ccc(Cl)s1 | inactive
5 | Cc1ccc(NC(=O)CCC(=O)N2CCC(c3ccccc3)=N2)cc1S(=O)(=O)N1CCCCC1 | 18.4 µM (active)
6 | Cc1ccccc1NC(=O)CNc1ccccc1N1CCCCC1 | inactive
7 | CCN1C[C@@H]2[C@@H]3C(=O)N(Cc4ccccc4)C(=O)[C@@H]3[C@](C)(C1=O)N2C(=O)c1ccc(C(C)(C)C)cc1 | inactive
8 | O=C(Nc1cccc(Br)c1)c1ccc2snnc2c1 | inactive
9 | Cc1cccc(NC(=O)CN2CCN(CC(=O)NCC3(N4CCCCC4)CCCCC3)CC2)c1C | inactive
10 | CCCC(=O)Nc1ccc(C(=O)N/N=C/c2ccc[nH]2)cc1 | 16.4 µM (active)
11 | CN(CC(=O)Nc1ccc(F)cc1)C(=O)c1ccc(-c2ccc(Cl)cc2)o1 | inactive
12 | CSCCC(NC(=O)c1ccccc1)C(=O)N1CCCCCCC1 (stereo not drawn) | inactive
13 | COc1cccc(C(=O)c2cc3ccc(O)cc3oc2=O)c1 | inactive
14 | COc1ccc(NC(=O)c2cccc(NC(=O)c3ccco3)c2)c(OC)c1 | inactive
15 | Cc1nc2sc(C(=O)c3ccccc3)c(N)c2c2c1CCCC2 | 14.6 µM (active)
16 | Cc1nnc(NC(=O)c2ccc3nccnc3c2)s1 | inactive
17 | CCc1nc(C)cn1S(=O)(=O)c1cc(OC)c(C)cc1C | inactive
18 | COc1ccc(NC(=O)CN(C)C(=O)c2cc(C3CC3)nn2-c2ccccc2)cc1 | inactive
19 | CCN1CCC2(CC1)N=C(c1ccc(F)cc1)C(=S)N2C(=O)c1ccc(C)cc1 | 13 µM (active)
20 | O=C(NNC(=O)c1ccc(Cl)nc1)c1ccc(Br)cc1 | inactive
21 | O=C(CSc1cccc[n+]1[O-])c1ccc(-c2ccccc2)cc1 | 8.2 µM (active)
22 | COc1ccc(S(=O)(=O)N(C)C[C@@H]2Oc3ccc(NC(=O)Nc4c(C)noc4C)cc3C(=O)N([C@H](C)CO)C[C@@H]2C)cc1 | inactive
23 | CC(=O)c1c(N2CCN(c3ccc(F)cc3)CC2)nc(=S)n(-c2ccccc2)c1C | inactive
24 | CCC(=O)N1CCc2cc(Br)c(S(=O)(=O)NCCN3CCCCC3CC)cc21 (stereo not drawn) | inactive
25 | O=C(CN1C(=O)c2cccc3cccc1c23)Nc1ccccc1 | 20.6 µM (active)
26 | CCOc1ccccc1-c1cc(C(=O)N2CCOCC2)c2ccccc2n1 | inactive

Row | Structure (SMILES) | Potency
27 | O=C(CNC(=O)c1cc(S(=O)(=O)N2CCOCC2)ccc1N1CCCC1)Nc1ccc(F)c(F)c1 | inactive
28 | CC(C)c1ccc(C=NNc2ccc([N+](=O)[O-])cn2)cc1 | 6.51 µM (active)
29 | CN(C)/C=C/C(=O)c1ccccc1F | inactive
30 | O=C(COC(=O)c1ccccn1)NNC(=O)c1ccc(Br)cc1 | inactive
31 | CN1C(=O)c2ccc(NC(=O)c3c(F)c(F)c(F)c(F)c3F)cc2C1=O | inactive
32 | CC(=O)Nc1ccc(Nc2cc(C)nc(Nc3ccc(NC(C)=O)cc3)n2)cc1 | inactive
33 | COc1ccc2[nH]c3c(c2c1)CCN1C(=O)C(CC(=O)NCc2cccc(C(F)(F)F)c2)C[C@H](C(=O)N2CCOCC2)[C@@]31C (stereo partly drawn) | inactive
34 | NC(=O)c1ccc(NC(=O)COC(=O)c2ccc([N+](=O)[O-])cc2)cc1 | inactive
35 | CC(=O)Nc1ccc(C(=O)Nc2cc(S(=O)(=O)N3CCOCC3)ccc2N2CCOCC2)cc1 | inactive
36 | O=C(NCCN1CCOCC1)c1cc(-c2cccs2)nc2ccccc12 | inactive
37 | CCOC(=O)c1cc2c(=O)n3ccccc3nc2n(CC(C)C)c1=NC(=O)c1c(-c2c(F)cccc2Cl)noc1C | 3.26 µM (active)
38 | CCOC(=O)c1sc(NC(=O)CSc2nnc(-c3ccco3)o2)c(C(=O)OCC)c1C | inactive
39 | C[C@H](CO)N1C[C@H](C)[C@H](CN(C)CC2CC2)Oc2ccc(NC(=O)CCN3CCOCC3)cc2C1=O | inactive
40 | CCc1c(C)sc(NC(=O)/C=C/c2ccc3c(c2)OCO3)c1C(=O)OC | 5.8 µM (active)
41 | COc1ccc(C2C(C#N)=C(N)Oc3cc(N)ccc32)cc1OC (stereo not drawn) | 18.4 µM (active)
42 | COc1cc(/C=N\Nc2nc(-c3cccs3)c(NC(C)=O)s2)ccc1O | inactive
43 | COC(=O)[C@]1(Cc2ccccc2)N[C@H](CN(C)S(=O)(=O)c2ccc(OC(F)(F)F)cc2)[C@@H]2C(=O)N(Cc3ccccc3)C(=O)[C@@H]21 | inactive
44 | COC(=O)CN(C(=S)Nc1ccc(Cl)cc1)C1CC(=O)N(c2ccc(OC)cc2)C1=O (stereo not drawn) | inactive
45 | O=C(NN=Cc1ccccc1)c1ccccc1 | inactive
46 | COc1ccc(S(=O)(=O)N2CCN(C(C)C(=O)Nc3ccc(C(C)C)cc3)CC2)cc1 (stereo not drawn) | inactive
47 | Cc1cccc(-n2ncc(Cl)c(Cl)c2=O)c1 | 3.26 µM (active)
48 | CCN(CC(=O)NCc1ccc(F)cc1)S(=O)(=O)c1ccc(Cl)s1 | inactive
49 | COc1cc(C=O)c(Br)cc1OCC(=O)NCc1ccccc1 | inactive
50 | CCC1(CC)NC(=O)N(CC(=O)OCC(=O)c2cc(C)c(C)cc2C)C1=O | inactive
51 | CCOc1ccc(Br)cc1S(=O)(=O)Nc1ccc(S(=O)(=O)Nc2cc(C)on2)cc1 | inactive
52 | CN(C)CCCn1c(N)c(C#N)c2nc(C#N)c(C#N)nc21 | 7.31 µM (active)

Row | Structure (SMILES) | Potency
53 | COc1cc2ccccc2cc1C(=O)Nc1ccc(NC(=O)c2cccs2)cc1 | inactive
54 | O=C1OC[C@@H]2CCCN2C(=O)[C@H](CC(=O)N(CCO)Cc2ccccc2)C/C=C\CC[C@@H]1Cc1ccc(F)cc1 | inactive
55 | O=C(Cc1nn[nH]n1)NCCC1=CCCCC1 | inactive
56 | O=C(CSc1nc2[nH]c(=O)[nH]c(=O)c2s1)Nc1cccc(F)c1 | inactive
57 | CC(OC(=O)Cc1ccc(F)cc1)C(=O)N1CCc2ccccc21 (stereo not drawn) | inactive
58 | CS(=O)(=O)c1ccc(C(=O)NNC(=O)c2cccs2)cc1 | inactive
59 | O=C(Nc1ccn(CCCNCc2ccc3[nH]ccc3c2)c(=O)n1)OCc1ccccc1 | inactive
60 | O=C(CCCOc1ccccc1)NNC(=O)c1ccc(Cl)cc1 | inactive
61 | CCCCN(CC(=O)Nc1cccc(S(=O)(=O)N2CCCC2)c1)Cc1nc2ccccc2c(=O)[nH]1 | inactive
62 | COc1ccc(Cl)cc1NC(=O)C1CC(=O)N(c2ccc(F)cc2)C1 (stereo not drawn) | inactive
63 | COc1ccccc1-n1nnnc1S(=O)(=O)Cc1ccc(Cl)cc1 | 16.4 µM (active)
64 | Cc1ccc(S(=O)(=O)N2CCN(c3ncnc4ccccc34)CC2)cc1 | inactive
65 | CC1CN(C(=O)c2cc(COc3c(F)cccc3F)on2)CCN1C (stereo not drawn) | inactive
66 | Cc1cc(C(=O)NC2CC(C)(C)Cc3c2cnn3-c2ccccc2)n[nH]1 (stereo not drawn) | inactive
67 | CC[C@]12c3[nH]c4ccc(Cl)cc4c3CCN1C(=O)[C@@H](CC(=O)NCCCOC)C[C@@H]2C(=O)N1CCN(C(=O)C2CC2)CC1 | inactive
68 | COc1cc(CC(=O)Nc2nc(-c3ccc(F)c(F)c3)cs2)cc(OC)c1OC | inactive
69 | CCOc1cc(N2CCOCC2)c(OCC)cc1NC(=O)COc1cccc(Cl)c1 | inactive
70 | O=C(OCCOc1ccccc1Cl)c1cc(S(=O)(=O)N2CCCCC2)ccc1N1CCOCC1 | inactive
71 | Cc1ccc(COc2ccc(/C=N/NC(=O)CN3CCCCC3)cc2)cc1 | inactive
72 | O=C(O)c1ccc(Cn2c(=S)[nH]c3cc(Cl)ccc3c2=O)cc1 | inactive
73 | COc1ccc(C(=O)C(C)OC(=O)c2cccc(S(=O)(=O)Nc3c(C)n(C)n(-c4ccccc4)c3=O)c2)cc1 (stereo not drawn) | inactive
74 | COc1ccccc1NC(=O)CSc1nc2sc3c(c2c(=O)n1-c1ccccc1)CCN(C)C3 | inactive
75 | COc1ccccc1N(CC(=O)Nc1c(C)n(C)n(-c2ccccc2)c1=O)S(=O)(=O)c1ccccc1 | inactive
76 | COC(=O)c1c(NC(=O)c2cccs2)sc2c1CCCC2 | inactive
77 | COc1ccccc1C(=O)CSc1cccc[n+]1[O-] | inactive
78 | Cc1cccc(C)c1NC(=O)COC(=O)c1c(C)nn(-c2ccccc2)c1C | inactive

Row | Structure (SMILES) | Potency
79 | COc1ccc(C(=O)N(C)Cc2ccc(OC)c(OC)c2OC)cc1S(=O)(=O)N1CCOCC1 | inactive
80 | CC(/C=N/NC(=O)c1cc(-c2ccc3ccccc3c2)n[nH]1)=C\c1ccco1 | 7.31 µM (active)
81 | CC/C(=C\c1ccc(Cl)cc1)c1ccncc1 | inactive
82 | COc1ccc(-c2nc3c(s2)CCc2onc(-c4ccc(OC)cc4)c2-3)cc1 | 4.11 µM (active)
83 | COc1ccc(NC(=O)C(=O)NCC(=O)Nc2cccc(C(F)(F)F)c2)cc1 | inactive
84 | CCCc1nc2c(c(=O)c3ccccc3n2C)c(=O)n1-c1cc(C)cc(C)c1 | inactive
85 | COc1ccc(-c2nn(-c3ccccc3)cc2/C=N/Nc2ccccn2)cc1OC | 23.1 µM (active)
86 | CC(=O)c1c(N2CCOCC2)nc(=S)n(Cc2ccccc2)c1C | inactive
87 | CC[C@]1(C(=O)OC)[C@H]2C(=O)N(C)C(=O)[C@H]2[C@H]2CN(C)C(=NCc3ccccc3)N21 | inactive
88 | CC(=O)c1ccc(OCCN2CCOCC2)cc1 | inactive
89 | COc1cc(NS(=O)(=O)c2ccc3ccccc3c2)c2ncccc2c1 | 5.17 µM (active)
90 | Cc1ccc2nc(N3C(=O)C(O)=C(C(=O)c4ccco4)C3c3cccc(O)c3)sc2c1 (stereo not drawn) | 23.1 µM (active)
91 | O=C(Nc1ccc(Br)cn1)c1ccc([N+](=O)[O-])o1 | 4.11 µM (active)
92 | CC1(C)N=C(N)NC(Nc2ccc(Cl)cc2)=N1 | inactive
93 | CC[C@]1(C(=O)OC)[C@H]2C(=O)N(Cc3ccccc3)C(=O)[C@H]2[C@H]2CN=C(SCc3ccc(Cl)cc3)N21 | inactive
94 | COc1ccc(CNc2c(CO)cnc3c2cnn3C)cc1 | 14.6 µM (active)
95 | CC(C)Cn1cnc2c(SCc3ccc(Cl)cc3)nc(N)nc21 | inactive
96 | O=C(NCCC1CCCCN1S(=O)(=O)c1ccc(F)cc1)C(=O)NC1CC1 (stereo not drawn) | inactive
97 | COc1ccc2nc(N3C(=O)C(O)=C(C(=O)c4ccco4)C3c3ccco3)sc2c1 (stereo not drawn) | inactive
98 | C[C@H]1CN([C@@H](C)CO)C(=O)Cc2cc(NC(=O)Cc3ccccc3)ccc2O[C@H]1CN(C)S(=O)(=O)c1cccs1 | inactive
99 | Cc1csc2nc(COC(=O)c3cccc(N(C)C)c3)cc(=O)n12 | inactive
100 | NC(=O)C1(N2CCCC2)CCN(Cc2ccccc2)CC1 | inactive
101 | COc1ccc(Nc2cc(C)nc(-n3nc(C)cc3C)n2)cc1 | 2.06 µM (active)
102 | O=C1CCC/C=C/C[C@@H](CC(=O)N(CCO)Cc2ccccc2)C(=O)NC[C@H](c2ccccc2)O1 | inactive
103 | COc1ccccc1C1CCN(c2ccc([N+](=O)[O-])cn2)CC1 | inactive
